Reference: PubChem BioAssay (NCI)
Where “and” joins values, the source holds several entries; their conditions need not be identical. Equal values may be shown once. The panel holds about 83,000 compounds, 20% with a hit somewhere; the sample as a whole holds those more often.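 Compound tested at a single concentration for 48 hours in 96-well plates; a percent growth value below 10 was scored as active.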 Calls of active or inactive are those of the source.

Tested on: OVCAR-3 ovarian
Assay: NCI-60 one-dose screen, 48 h (100 = growth as untreated, 0 = no growth, -100 = all killed)
Details: 10 µM
Description: Growth inhibition of the OVCAR-3 human tumor cell line is measured as a screen for anti-cancer activity. Cells are grown in 96 well plates and exposed to the test compound for 48 hours. Compounds are tested at a single concentration, which is 10^-5 M for most compounds. The reported endpoint is percent growth (GI% or GIPRCNT), where numbers from 0 - 100% represent growth inhibition, and numbers from -100% - 0 represent cell death. For example, a value of 40 represents 60% growth inhibition. A value of 0 means no net growth occurred over the course of the experiment. A value of -40 indicates 40% of cells at the beginning of the experiment died by the end of the experiment. A value of -100 means all cells are dead at the end of the experiment.
NCI-60 Human Tumor Cell Lines Screen was performed using the standard one-dose NCI protocol, which is described in more detail at https://dtp.cancer.gov/discovery_development/nci-60/default.htm.
Compounds with GIPRCNT values below 10 were considered active. Activity score was based on GIPRCNT using the following formula: […]
Score is 0 for GIPRCNT values of 100 or above, 50 for GIPRCNT values of 0, and 100 for GIPRCNT values of -100.

Row | SMILES | growth
1 | CCN(Cc1ccccc1)c1ccc(/C=C2\COc3ccccc3C2=O)cc1 | 108% (inactive)
2 | CC(=O)/C=C/c1ccc(OCc2ccc(C(C)(C)C)cc2)cc1 | 94.6% (inactive)
3 | CC(=O)/C=C/c1ccc(N(C)Cc2ccc(C(C)(C)C)cc2)cc1 | 101% (inactive)

Same assay, conditions: 10 µM unless noted

Row | SMILES | growth
4 | Cc1c(CC(=O)OCCO)cc(-c2ccc(Cl)cc2)n1-c1ccccc1 | 108% (inactive)
5 | FC(F)(F)Sc1ccc(/C=C/c2cc(/C=C/c3ccc(SC(F)(F)F)cc3)n(-c3ccccc3)n2)cc1 | 95.5% (inactive)
6 | CCCCCCCC/C=C\CCCCCCCCOc1ccccc1CC(=O)NCC[N+]1(C)CCOCC1 | 101% (inactive)
7 | C=C1C(=O)O[C@H]2[C@H]1CC/C(COC(=O)NCCCCNC(=O)OC/C1=C/CC[C@@]3(C)O[C@H]3[C@H]3OC(=O)C(=C)[C@@H]3CC1)=C\CC[C@@]1(C)O[C@@H]21 | -8.75% (active)
8 | O=C1/C(=C/c2ccc(-c3cccc(C(F)(F)F)c3)o2)SC(=S)N1CCc1ccc(O)cc1 | 63.4% (inactive)
9 | CCN(CC)CCOc1ccccc1C | 117% (inactive)
10 | CCOC(=O)c1c(-c2ccc(OC)cc2)c(C#N)c2c(C#N)c(N)nn2c1N | 5.29% (active)
11 | COc1ccc(-c2[nH]c3ccccc3c2-c2ccc(OC)cc2)cc1 | 12.9% (inactive)
12 | O=C(Nc1ccc2ncsc2c1)c1csc(Nc2ccc3[nH]ncc3c2)n1 | 8.38% (active)
13 | O=C(NCc1ccc(Cn2c(=O)sn(-c3ccc(Cl)cc3)c2=O)cc1)OCc1ccc2c(Cl)cc(Cl)c(O)c2n1 | 63.7% (inactive)
14 | NNCCc1ccccc1 | 122% (inactive) and 100% (inactive)
15 | OCCN1CCN(c2cc(-c3cccc(OC(F)(F)F)c3)nc3ccc(N4CCCC4)cc23)CC1 | 46.7% (inactive)
16 | COc1ccc(-c2nnc3n(C)c(=O)c4ccccc4n23)cc1O | 0.325% (active)
17 | O=C(Nc1ncc(Cc2cccc(C(F)(F)F)c2)s1)c1ccc2c(c1)OCCO2 | -8.1% (active)
18 | Cc1ccc(C(=O)Nc2nc3c(s2)CN(Cc2ccccc2)CC3)cn1 | 88.1% (inactive)
19 | CN1CCN(C(=O)OCc2nc3c(N4CCOCC4)nc(Cl)nc3n2C)CC1 | -80.4% (active)
20 | Cc1ccc(/C=C/c2c(C(=O)/C=C/c3ccccc3)c(C)nc3ccccc23)cc1 | -22% (active)

Row | SMILES | growth
21 | N#Cc1c(-c2cccc(F)c2)cc(-c2cccnc2)[nH]c1=O | 108% (inactive)
22 | O=C(Nc1ccc2ccccc2c1)c1cc2ccccc2cc1O | -0.789% (active)
23 | C=C[C@]1(C)C=C2CC[C@@H]3C(C)(C)C(=O)CC[C@@]3(C)[C@@H]2CC1 | 109% (inactive)
24 | CON1CCC[C@]2(C)[C@H]3CC[C@@H]4[C@H]5[C@@H](O)C(C)(C)CC[C@]5(CO)CC[C@@]4(C)[C@]3(C)CC[C@H]2C1(C)C | 104% (inactive)
25 | N=C(N)c1ccc(-c2ccc(-c3ccc(F)cc3)s2)nc1 | 76.9% (inactive)
26 | CCCCCCCCCCCCCCCC[N+](C)(C)CCN(Cc1ccc(OC)cc1)c1ncccn1 | -100% (active) and 45.5% (inactive)
27 | COC(=O)/C=C1/SC(N2N=C(c3cccs3)CC2c2ccc(F)cc2)=NC1=O (stereo not given) | 11.5% (inactive)
28 | CCc1c2c(nc3ccc(OCc4ccc(B5OC(C)(C)C(C)(C)O5)cc4)cc13)-c1cc3c(c(=O)n1C2)COC(=O)[C@]3(O)CC | 0.732% (active)
29 | CCOC(=O)C1=C(C)N=C2SC=C(c3ccc(F)cc3)N2[C@H]1c1cn(-c2ccccc2)nc1-c1ccc(Cl)cc1 | 114% (inactive)
30 | Nc1ccc(-c2nc3ccc4[nH]ncc4c3c3c2CCCC3)cc1F | 37.3% (inactive)
31 | CCN(CC)CC#CCOC(=O)[C@]1(C)CCC[C@]2(C)c3ccc(C(C)C)cc3CC[C@@H]12 | 90.6% (inactive)
32 | Cc1ccc(Cc2cnc(NC(=O)c3cc(C)oc3C)s2)cc1 | 81.4% (inactive)
33 | COc1ccc(C/C(C)=C(\c2ccc(O)cc2)c2ccc(OCCCN(C)C)cc2)cc1 | 98.3% (inactive)
34 | C#CCn1cnc2cnc(Nc3cccc(NC(=O)CCl)c3)nc21 | -44.9% [6.25 µM] (active)
35 | N#Cc1ccccc1OCC(=O)Nc1nc2c(s1)COc1ccccc1-2 | 110% (inactive)
36 | COc1ccc2c(O)c(/C=C3\N=Nc4nc(C)ccc43)oc2c1CC1CCNCC1 | 83.8% (inactive)
37 | CN(C)CCCn1c2c(c3ccc(N4CCNCC4)cc3c1=O)C(=O)c1ccccc1-2 | -0.802% (active)

Same assay, conditions: 100 µM

Row | SMILES | growth
38 | CCN(Cc1ccccc1)c1ccc(/C=C2\COc3ccccc3C2=O)cc1 | 19.1% (inactive)
39 | CC(=O)/C=C/c1ccc(OCc2ccc(C(C)(C)C)cc2)cc1 | 47.1% (inactive)
40 | CC(=O)/C=C/c1ccc(N(C)Cc2ccc(C(C)(C)C)cc2)cc1 | -93.2% (active)
